Epigenetic derep: regulators of epigenetic silencing causing reporter derepression in mouse cells | murine LDR cells, GFP reporter derepression, 30 h | Potency, µM (series often up to 53.9 µM), for inactives: at the highest dose GFP activation, actives largely listed as activators | hit rate 0.2% among 280,000; also: % of control where 0% means no effect; nearly all actives have a fitted effect of over 60% in size
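GFP-positive cell count by laser-scanning cytometry (objects 20–120 um) after 30 h, 37 C compound exposure of murine LDR cells; reporter is CMV-GFP integrated at a silenced locus, inducible by HDAC or DNMT inhibitors.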
Nrf2 ARE act: activates Nrf2 signaling; AREc32 ARE-luciferase reporter (MCF7-derived line), luminescence, 24 h; Potency, µM (top dose mostly 46.1 µM), inactives show at the top dose activation, actives largely listed as activators; hit rate 0.31% among 410,000; also: % of control where 0% means no effect; nearly all actives have a fitted effect of over 65% in size
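Each well held 1000 AREc32 cells, which were incubated with compound for 24 hr at 37 deg C after overnight attachment, and ARE reporter activity was quantified by firefly luciferase luminescence.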
A549 viability: counter-screen for Nrf2 inhibitors: cytotoxicity in A549 cells | A549 ARE-Fluc cells, CellTiter-Fluor viability, 18-24 h | AID 504648 | Potency, µM (doses to about 46 µM), without a hit: at the highest dose activity change, negative = cytotoxicity, hits mostly inhibitors | hit rate 0.16% among 390,000; also: % is scaled to controls: 0 for no effect and ±100 for the full control effect
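A549 ARE-Fluc cells in 5% FBS OPTI-MEM, 5000 cells/well, rested 2 h then exposed to compounds in concentration-response for 18-24 h at 37 °C. Viability by CellTiter-Fluor fluorescence (Ex 405/Em 525) after 30 min; luciferase luminescence (BugLite, 15 min, RT) read afterwards.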
Nrf2 block: Nrf2 pathway inhibition | A549 ARE-Fluc reporter, luciferase luminescence, 18-24 h | Potency, µM (top dose mostly 46 µM), for the others: at the highest dose activity change, negative = inhibition, hits mostly inhibitors | hit rate 2.1% among 360,000; also: % is scaled to controls: 0 for no effect and ±100 for the full control effect; nearly all actives have a fitted effect of over 60% in size
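Concentration-response testing used A549 ARE_Fluc cells at 5000 cells/well. Following an 18-24 h compound incubation, viability was read by fluorescence (Ex 405/Em 525) and luciferase output by luminescence.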
PINK1 modulator: changes PINK1 expression | PINK1 immunofluorescence, high-content cytometry, 24 h | Potency, µM (doses to about 76.6 µM), without a hit: at the highest dose activation (PINK1 increase), most hits filed as activators | hit rate 0.2% among 410,000 | AID 624263; active = well fitted activation curve with a large enough effect; inconclusive = small, poorly fitted or top-dose-only effect; cell line not stated here; also: % of control where 0% means no effect; nearly all actives have a fitted effect of over 65% in size
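Readout is PINK1 immunofluorescence, quantified alongside mitochondrial, cell and nuclear markers by laser-scanning microplate cytometry. Cells from a stable line were exposed to compound titrations (5 concentrations) for 24 hours, with CCCP controls.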
An asterisk follows results filed as active; ? = inconclusive; . = no result shown; [ ] = dose if it differs, or a comment. The list is not random: actives were taken first. Their share in the collection is about 2.4%. Unless noted, calls follow the shape of the dose curve; as a rule, active = well fitted curve in the direction sought with a large enough effect; inconclusive = small, poorly fitted or top-dose-only effect, or another doubt; inactive = no such curve, though single readings can be large; an effect the other way counts as inactive or inconclusive. Potency is read from the fitted curve at half-maximal effect.

SMILES	Epigenetic derep	Nrf2 ARE act	A549 viability	Nrf2 block	PINK1 modulator
Cc1ccc(N2C(=O)C(Cl)=C(N3CCCCCC3)C2=O)c(C)c1	.	-1%	?	23µM*	0%
CC(C)(C)C(=O)NC(=S)NNC(=O)c1ccc(Cl)cc1Cl	0%	0%	?	8.2µM*	1%
COc1cccc(/C=N/Nc2ncnc3scc(-c4ccccc4)c23)c1OC	2%	13%	10%[1.84 µM]	13µM*	?
COc1cc2ccccc2cc1C(=O)N1CCCC1	.	0%	1%	?	-1%
COc1cc(/C=N/Nc2ccccn2)ccc1O	0%	8.9µM*	-4%	?	-2%
O=C(CN1Cc2ccccc2OC(c2ccsc2)C1)N1CCC(c2nc3ccccc3[nH]2)CC1 (configuration not stated)	.	.	.	.	2%
O=C(Nc1ccccc1)c1ccc(S(=O)(=O)N2CCOCC2)cc1	-2%	0%	7%	?	0%
N#C/C(=C\c1sc(N2CCOCC2)nc1-c1ccccc1)C(=O)Nc1cccc2ccccc12	13µM*	.	.	.	.
CCc1ccc(-c2nc(CSCC(=O)N3CCN(c4ccccn4)CC3)c(C)o2)cc1	0%	-1%	?	16µM*	2%
N#CC(C#N)=C1SC(=Nc2ccccc2)C(=Nc2ccccc2)N1c1ccccc1	.	4%	-17%	-25%	32µM*
NS(=O)(=O)c1ccc(NC(=O)CSc2nc3ccccc3n2-c2ccccc2)cc1	-1%	2%	?	?	15%
Cc1ccc(-c2nnc(-c3ccc(NC(=O)Cc4cccs4)cc3)o2)cc1	6%	0%	13µM*	9.2µM*	?
C=CC[C@@H](CC(=O)N(CCO)Cc1ccccc1)C(=O)N[C@@H](COC(=O)[C@@H](CC=C)Cc1ccc(F)cc1)Cc1c[nH]c2ccccc12	.	-4%	?	?	0%
COc1cccc(C(=O)N/N=C/c2ccc(Oc3ccc([N+](=O)[O-])cn3)c(OC)c2)c1	2%	0%	?	23µM*	3%
Cc1cccc(-c2cccc(C(=O)N3CCc4c(cnc(C)c4CNC(=O)c4cncs4)C3)c2)c1	.	.	.	.	10%
S=c1[nH]nc(-c2ccco2)n1/N=C/c1cccc(Cl)c1Cl	-3%	8.9µM*	-3%	3%	1%
COc1ccc(-c2cc(C(F)(F)F)nc(-n3cc(Cl)cn3)n2)cc1	-1%	1%	?	?	5%
CC1CCN(S(=O)(=O)c2ccc(C(=O)N3CCCC(C(F)(F)F)C3)cc2)CC1 (configuration not stated)	.	0%	-14%	21µM*	0%
O=C(CCCN1C(=O)/C(=C/c2ccccc2Cl)SC1=S)NNC(=O)c1ccccc1Cl	1%	-2%	-10%	18µM*	2%
O=C1C=CC(=O)c2c(O)c(CO)c(CO)c(O)c21	.	8%	16µM*	23µM*	10%
Cc1nc2ccccc2c2oc(C(=O)Nc3ccc(C(C)C)cc3)cc12	0%	-1%	?	15µM*	1%
Cc1ccccc1OCc1ccc(-c2nc(C#N)c(NCc3cccnc3)o2)o1	-2%	0%	11%	12µM*	-1%
Cc1cc(NC(=O)c2ccccc2)c(Cl)cc1N	1%	-3%	1%	8.2µM*	1%
Cc1ccc(NS(=O)(=O)c2cc3c(cc2N(C)C)NC(=O)CC3)cc1C	.	.	4%	-4%	.
COc1ccccc1C(=O)N[C@@H]1c2ccccc2C2(CCN(Cc3c(O)cccc3OC)CC2)[C@H]1O	.	.	.	.	0%
SMILES	Epigenetic derep	Nrf2 ARE act	A549 viability	Nrf2 block	PINK1 modulator
Cc1csc(NC(=O)c2ccncc2)n1	0%	5%	0%	12%	0%
Cc1ccc(NC(=S)NCCSc2ccc(Cl)cc2)cc1	-2%	-1%	-19%	?	0%
COc1ccc(C(=O)C2C(=O)C(=O)N(Cc3ccco3)C2c2cccs2)cc1 (configuration not stated)	.	.	-2%	3%	0%
Cc1cc(OC(C)C(=O)N2CCN(c3ccc(F)cc3)CC2)c2c(C)c(C)c(=O)oc2c1 (configuration not stated)	.	-1%	-18%	26µM*	-1%
Cc1c(C(=O)NC(C)(C)C)sc2ncnc(NCCN(C)C)c12	.	.	.	.	0%
CCCCn1c(SCc2nc(N)nc(Nc3ccccc3C)n2)nc2ccccc2c1=O	0%	2%	-30%	21µM*	5%
O=C(Nc1ccccc1)N1CCN(c2nc(-c3ccccc3)ns2)CC1	-2%	2%	-14%	23µM*	-1%
CCOc1ccc(Nc2oc(/C=C/c3ccc(OC)c(OC)c3)nc2C#N)cc1	32µM*	5%	-7%	11%	3%
CC(C)(C)OC(=O)N1CCC(c2c(C(=O)NCc3ccccc3)cnn2-c2ccccc2)CC1	0%	-1%	-2%	-20%	1%
CSc1cccc(N2C(=O)N(CC(=O)NCc3ccccc3Cl)c3ccccc3S2(=O)=O)c1	5%	-1%	2%	.	13%
Cc1ccc(C2C(/C=C3/SC(=S)NC3=O)=C(c3cccs3)Oc3ccccc32)cc1 (configuration not stated)	1%	12%	10µM*	13µM*	.
CCOC(=O)N1CCN(c2ncnc3c2[nH]c2ccc(OC)cc23)CC1	0%	3%	-10%	?	0%
COc1cccc(CN2CCC(n3cc(C(=O)N4CCCCC4)nn3)CC2)c1OC	.	.	.	.	-1%
COc1ccc(-c2noc(CCCC(=O)Nc3ccc(C(N)=O)cc3)n2)cc1	-1%	-3%	-2%	.	10%[38.3 µM]
COc1cccc(NC(=S)N2CCC(Cc3ccccc3)CC2)c1	.	0%	-1%	18µM*	0%
CCOC(=O)C1=C(O)/C(=C/c2cn(CC(=O)NCC3CCCO3)c3ccccc23)SC1=Nc1ccc(C)cc1 (configuration not stated)	.	-1%	?	?	14µM*
COc1cccc2cc(C(=O)Nc3ccc(CC(=O)O)cc3)c(=O)oc12	0%	-4%	-12%	1.5µM*	-1%
COc1ccc(OC)c(-c2ccnc(-n3ncc(C(=O)N4CCN(CCO)CC4)c3C3CC3)n2)c1	.	.	.	.	0%
Cc1cccc(CSc2cn(CC(=O)N3CCCC3)c3ccccc23)c1	3%	6%	-4%	?	-1%
COc1ccc(CN(Cc2ccccc2)C(=O)c2ccccc2O)cc1	.	.	4%	?	.
O=C(/C=C/Nc1ccc(F)cc1F)c1cccs1	0%	?	-4%	?	2%
COc1ccccc1C(=O)Nc1ccncc1	.	-2%[9.22 µM]	-1%	-19%	-2%

Assay outcomes (PubChem BioAssay)
